# FLuc counter: counter-screen for miR-21 project: firefly luciferase inhibitors or activators; purified FLuc, Km substrates, luminescence inhibition; Potency, µM (top dose mostly 57.5 µM), inactives show at the highest dose activity change, negative = inhibition, most hits filed as inhibitors; 6.9% of 360,000 active;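 also: plate controls were vehicle for no effect and reference inhibitor for full effect; nearly all actives have a fitted effect of over 55% in size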
# Target sequence (P08659 whole entry, looked up): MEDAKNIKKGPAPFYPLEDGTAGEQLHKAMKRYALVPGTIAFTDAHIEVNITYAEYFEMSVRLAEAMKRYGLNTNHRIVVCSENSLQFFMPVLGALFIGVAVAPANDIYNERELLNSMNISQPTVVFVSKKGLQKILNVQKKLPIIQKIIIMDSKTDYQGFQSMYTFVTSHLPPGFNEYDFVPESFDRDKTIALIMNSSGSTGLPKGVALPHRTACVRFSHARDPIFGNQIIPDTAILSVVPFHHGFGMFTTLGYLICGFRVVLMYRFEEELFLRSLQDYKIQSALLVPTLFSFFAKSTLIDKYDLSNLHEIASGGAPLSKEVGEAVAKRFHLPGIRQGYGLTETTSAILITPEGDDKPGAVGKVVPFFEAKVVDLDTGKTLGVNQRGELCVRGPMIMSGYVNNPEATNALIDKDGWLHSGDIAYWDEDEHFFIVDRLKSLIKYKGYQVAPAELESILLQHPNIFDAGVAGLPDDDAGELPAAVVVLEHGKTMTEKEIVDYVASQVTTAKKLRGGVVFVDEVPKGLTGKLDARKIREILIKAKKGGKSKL
#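 Purified P. pyralis luciferase (10nM final) with 10uM D-luciferin and 10uM ATP (Km levels) in 50mM Tris acetate pH 7.5, 10mM Mg acetate, 0.01% Tween-20, 0.05% BSA; qHTS 6-point titration, ~60 µM downward; luminescence read.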
# SMN2 splice enh: increases expression of the SMN2 splice variant | HEK293 SMN2-luciferase splicing reporter, luminescence, 30-36 h | Potency, µM (top dose mostly 46.1 µM), without a hit: at the highest dose activity change, positive = activation, most hits filed as activators | 2.8% of 210,000 active; also: % of control where 0% means no effect; nearly all actives have a fitted effect of over 55% in size
#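 HEK293 cells carry an SMN2 […]–luciferase reporter in which exon 7 inclusion puts luciferase in frame. Cells were plated 10-12 h before compound addition, then incubated 30-36 h at 37C. ONE-Glo luminescence was read; sodium butyrate at 4.5 mM final served as control.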
# Luc counter: Kinase-Glo luciferase inhibition (counter-screen) | Kinase-Glo luciferase, ATP luminescence, 8 min | Potency, µM (highest dose often 38.3 µM), inactives show at the highest dose activity change, negative = inhibition, most hits filed as inhibitors | 0.28% of 200,000 active | AID 1379; also: % is scaled to controls: 0 for no effect and ±100 for the full control effect; nearly all actives have a fitted effect of over 60% in size
#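 Light output from Kinase-Glo luciferase with luciferin and 10 uM ATP in 50 mM imidazole pH 7.2, KCl, MgCl2, Tween 20, BSA; compound pin-delivered, 8-min ambient incubation, then luminescence read.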
# ELG1 genotox: genotoxicity induction in ELG1-luciferase HEK293T cells; Potency, µM (doses to about 46 µM), for the others: top-dose activity change, positive = activation, actives largely listed as activators; AID 504466; 1.3% of 330,000 active; HEK293T ELG1-luciferase reporter, luminescence, 16 h; also: % of control where 0% means no effect; nearly all actives have a fitted effect of over 60% in size
#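 16 hr compound incubation (37 °C, 5% CO2) of HEK293T cells carrying luciferase-tagged ELG1; luciferase then measured by ONE-Glo luminescence after 30 min at RT.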
# Rab9 prom act: activators of Rab9 promoter. Huh7 Rab9 promoter-luciferase reporter, luminescence, 24 h. AID 485297. 2.8% of 320,000 active. Potency, µM (top dose mostly 9.22 µM), inactives show top-dose activation, negative = inhibition, hits mostly activators; also: % of control where 0% means no effect; nearly all actives have a fitted effect of over 60% in size
#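 Steps: seed 1500 Huh7 Rab9-luc cells per well, rest 2 h at 37 °C; add compound in DMSO; incubate 24 h; add luciferase reagent, 10 min ambient; read luminescence.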
# NPC1 prom act: activates the NPC1 promoter; Huh7 NPC1 promoter luciferase reporter, 24 h; Potency, µM (highest dose often 9.22 µM), without a hit: at the top dose activation, hits mostly activators; 2.4% of 320,000 active; also: % of control where 0% means no effect; nearly all actives have a fitted effect of over 60% in size
#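 Huh7 cells stably carrying NPC1 promoter–luciferase, plated in Opti-MEM with 10% FBS for 2 h, were exposed to compound in DMSO for 24 h at 37 °C; luciferase reagent was added for 10 min and luminescence read.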
# The depositor's hits bear a star; ? = inconclusive; nt = no result given; [ ] = another dose, or the depositor's remark. In the library only some 7.5% were active in any assay of this set; here they are far more common. Calls follow the shape of the dose curve; as a rule, active = well fitted curve in the direction sought with a large enough effect; inconclusive = small, poorly fitted or top-dose-only effect, or another doubt; inactive = no such curve, though single readings can be large; an effect the other way counts as inactive or inconclusive. Potency is read from the fitted curve at half-maximal effect.
SMILES,FLuc counter,SMN2 splice enh,Luc counter,ELG1 genotox,Rab9 prom act,NPC1 prom act
COc1cc(/C=C(/C(=O)c2cccs2)c2nc3ccccc3[nH]2)cc(OC)c1O,2.4µM*,-77%,?,-20%,14%,13%
Cc1nc(C#N)c(N/N=C/c2c(F)cccc2Cl)o1,24µM*,?,-1%,5%,19%,10%
O=C(Nc1ccccc1)N1CCCC2CCCCC21 (centres undefined),15µM*,11µM*,-5%,21µM*,3.2µM*,?
Nc1ccc2nc(-c3cccc(-c4nc5ccc(N)cc5[nH]4)c3)[nH]c2c1,7.6µM*,nt,nt,-5%,-11%[1.84 µM],-3%
COc1ccccc1CCNC(=O)C(=O)c1cn(CC(=O)N2CCCC2)c2ccccc12,11µM*,nt,nt,2%,26%,23%
Cc1nn(C)c2c1c(-c1ccccc1)cc(=O)n2Cc1ccc(Cl)cc1,-4%,nt,nt,nt,nt,nt
CSc1ccccc1OCc1cc(C(=O)NC(C)CCn2cccn2)no1 (centres undefined),?,nt,nt,-3%,1%,-3%
Cc1ccc(-c2csc(NS(=O)(=O)c3cccc(F)c3)n2)o1,nt,nt,nt,1%,nt,nt
Cc1cccc(/C=N/NC(=O)c2cc(Br)ccc2O)n1,24µM*,nt,nt,?,19%,10%
C=CCNC(=S)NNC(=O)COc1ccc2cc(Br)ccc2c1,-2%,11µM*,1%,?,3.2µM*,?
CC(/C=N/NC(=O)c1nnn(-c2nonc2N)c1C(C)C)=C\c1ccccc1,1.5µM*,nt,nt,3%,?,?
CCC(Oc1ccccc1)C(=O)Nc1ccc(S(=O)(=O)Nc2cc(C)on2)cc1 (centres undefined),2%,nt,nt,0%,-5%,0%
O=S(=O)(Nc1ccc(-c2nc3cccnc3s2)cc1)c1cccs1,-15%,?,0%,?,27%,28%
Cc1ccc(NC(=O)COC(=O)CN2C(=O)NC3(CCCC3)C2=O)cc1Cl,-1%,nt,nt,8%,-3%,-3%
c1ccc(N2CCN(Cc3nnc(-c4ccc5c(c4)OCO5)o3)CC2)cc1,1%,-1%,nt,nt,nt,nt
Cc1nn(C(C)C(=O)NCc2ccccc2Cl)c(=O)c2c1sc1ccccc12 (centres undefined),-3%,-2%,-3%,-5%,-5%,2%
COc1ccc(-n2ncc3c(NC(C)(C)CO)ncnc32)cc1,4.8µM*,nt,nt,nt,nt,nt
CC1CC1C(=O)N1CCN(S(=O)(=O)c2cc(C(F)(F)F)cc(C(F)(F)F)c2)CC1 (centres undefined),1%,nt,nt,-9%,-4%,1%
Cc1cccc(OCC(=O)Nc2ccc3c(c2)nc(CCN2CCN(c4ccccn4)CC2)n3C)c1,-11%,nt,nt,-15%,-21%,-19%
CCNC(=O)COc1ccc(Br)cc1Cl,?,10%,0%,?,30%,26%
Cc1ccnc2nc(C(=O)OCC(=O)N(Cc3ccccc3)C(C)C)nn12,nt,nt,nt,0%,nt,nt
Cc1ccc(NC(=O)CSc2ncc(S(=O)(=O)c3ccccc3)c(=O)[nH]2)cc1C,?,-12%,-2%,-1%,-2%,2%
COc1ccc(-c2csc(NC(=O)c3cccs3)c2C(=O)O)cc1OC,24µM*,16%,-1%,-3%,15%,13%
CN(C)S(=O)(=O)c1ccc(C(=O)Nc2ccc3ncccc3c2)cc1,15µM*,nt,nt,?,22%,22%
CN1c2ccccc2C(=O)C(=C2SCCCS2)S1(=O)=O,19µM*,nt,nt,-1%,-3%,1%
SMILES,FLuc counter,SMN2 splice enh,Luc counter,ELG1 genotox,Rab9 prom act,NPC1 prom act
COc1cc(NC(=O)COc2ccc(-n3ccnc3)cc2)cc(OC)c1,-7%,-28%,0%,-19%,-10%,-10%
O=C(NCc1ccccc1)Nc1cccn(Cc2ccc(F)cc2)c1=O,?,-48%,2%,0%,-3%,0%
COC(=O)CNC(=O)C1(C)C=CCN1C(=O)c1ccccc1 (centres undefined),15µM*,11µM*,-1%,?,?,15%
CCN(CC)CCOC(=O)[C@@H](Cc1cccc2ccccc12)C[C@@H]1CCCO1,nt,-7%[20.6 µM],3%[17.1 µM],nt,nt,nt
O=C(Nc1ccc(NC(=O)c2cc3ccccc3o2)cc1)c1ccc2c(c1)OCCO2,-2%,-33%,2%,10%,-13%,-13%
O=C(COC(=O)c1cc2ccccc2o1)NCc1ccco1,nt,nt,nt,4%,0%,1%
COC(=O)N1CCC2(CCCN(Cc3nccs3)C2)CC1,nt,-29%,1%,nt,nt,nt
O=C(O)COc1cccc(/C=C2/SC(=S)N(Cc3ccccc3)C2=O)c1,?,nt,nt,-8%,-1%,3%
O=C(NC(=S)Nc1ccc(CN2CCOCC2)cc1)c1ccco1,17µM*,nt,nt,?,?,20%
Cc1ccc2nc(-c3ccc(NC(=S)NC(=O)C(C)C)cc3)sc2c1,3.8µM*,nt,13%,9.2µM*,1.8µM*,0.4µM*
Cc1csc(NC(=O)c2ccco2)n1,-2%,-7%,-4%,-1%,3%,1%
O=C(N/N=C/c1ccncc1)c1cc2ccccc2cc1O,7.6µM*,nt,nt,?,12%,0%
O=C1/C(=C/c2cccc([N+](=O)[O-])c2)CCc2ccccc21,9.5µM*,-14%,-3%,-14%,-4%,0%
Nc1nc(-c2ccc3ccccc3c2)c(C2(O)C(=O)Nc3c(Br)cc(F)cc32)s1 (centres undefined),-2%,22%,18%,-4%,-2%,2%
O=C(Nc1ccccc1Oc1ccsc1C(=O)O)c1ccccc1F,-4%,nt,nt,-5%,-5%,2%
CN1CCN(C(CNS(=O)(=O)c2ccc([N+](=O)[O-])cc2)c2ccc(F)cc2)CC1 (centres undefined),-1%,nt,nt,-1%,-2%,-2%
COC(=O)c1nc2n(n1)C(c1cccc(Cl)c1)C(C(=O)Nc1ccccc1OC)=C(C)N2 (centres undefined),4%,-5%,nt,nt,nt,nt
CCC1CSC(Nc2ccc(C(=O)/C=C/c3ccc(Oc4ccccc4)cc3)cc2)=N1 (centres undefined),13µM*,-66%,-4%,9%,-6%,0%
CCC(C)NC(=O)c1ccc2c(=O)n3c(nc2c1)CCCCC3 (centres undefined),-4%,-5%,nt,nt,nt,nt
C[C@@H](CO)NC(=O)c1ccc2c3n(nc2c1)-c1ccccc1CO3,0.6µM*,nt,nt,?,?,0.45µM*
Cc1nc(C)c(-c2csc(Nc3cccnc3)n2)s1,12µM*,?,-2%,?,16%,11%
N#C/C(=C\c1ccccc1O)C(=O)Nc1ccccn1,4.8µM*,nt,nt,5%,20%,-6%
O=c1c(-c2ccc(F)cc2)coc2c3c(ccc12)OCCO3,?,?,-4%,2.6µM*,1.3µM*,3.5µM*
CC(=O)Nc1cccc(Cn2cccn2)c1,1%,8%,-2%,13%,-6%,0%

# Compound activity (PubChem)
